# Source: paper PMC7862700, “An all-to-all approach to the identification of sequence-specific readers for epigenetic DNA modifications on cytosine”
# Key:
# Experiment in all cases: DAPPL (digital affinity profiling via proximity ligation, sequencing); 10 mM Tris-HCl pH 7.5, 50 mM NaCl, 1 mM DTT, 4% glycerol, room temperature, 30 min; GST-TFs on glutathione beads, 16-mer random dsDNA library, 0.1% formaldehyde crosslink after washing; high values mean tight binding
# FEV = target: T1, FEV (Homo sapiens, UniProt Q99581 1-238); details: protein: recombinant; tags: N-terminal GST; dsDNA, one strand shown
# T1 sequence: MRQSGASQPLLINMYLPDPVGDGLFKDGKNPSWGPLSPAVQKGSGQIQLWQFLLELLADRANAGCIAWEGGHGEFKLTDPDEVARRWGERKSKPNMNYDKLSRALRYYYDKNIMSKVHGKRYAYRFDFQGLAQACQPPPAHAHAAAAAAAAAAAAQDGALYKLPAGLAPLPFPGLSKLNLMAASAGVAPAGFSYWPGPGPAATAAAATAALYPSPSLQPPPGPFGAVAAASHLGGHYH
# Method in brief: (§1)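 Binding signal is given per hexamer as its read frequency for a factor divided by its frequency in the tag-only sample. GST-fused human transcription factors were expressed in yeast, captured on glutathione beads, barcoded with DNA and pooled with that sample, then incubated with 200 nmole of a 16-mer random double-stranded DNA library in Tris/NaCl/DTT/glycerol buffer for 30 min at room temperature. The pools were then washed, crosslinked, proximity-ligated, amplified by PCR and sequenced on an Illumina NextSeq500.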
# ETV5 = ETV5 (Homo sapiens, UniProt P41161 1-510); details: protein: recombinant; tags: N-terminal GST; dsDNA, one strand shown
# Chain of ETV5 (P41161 whole entry): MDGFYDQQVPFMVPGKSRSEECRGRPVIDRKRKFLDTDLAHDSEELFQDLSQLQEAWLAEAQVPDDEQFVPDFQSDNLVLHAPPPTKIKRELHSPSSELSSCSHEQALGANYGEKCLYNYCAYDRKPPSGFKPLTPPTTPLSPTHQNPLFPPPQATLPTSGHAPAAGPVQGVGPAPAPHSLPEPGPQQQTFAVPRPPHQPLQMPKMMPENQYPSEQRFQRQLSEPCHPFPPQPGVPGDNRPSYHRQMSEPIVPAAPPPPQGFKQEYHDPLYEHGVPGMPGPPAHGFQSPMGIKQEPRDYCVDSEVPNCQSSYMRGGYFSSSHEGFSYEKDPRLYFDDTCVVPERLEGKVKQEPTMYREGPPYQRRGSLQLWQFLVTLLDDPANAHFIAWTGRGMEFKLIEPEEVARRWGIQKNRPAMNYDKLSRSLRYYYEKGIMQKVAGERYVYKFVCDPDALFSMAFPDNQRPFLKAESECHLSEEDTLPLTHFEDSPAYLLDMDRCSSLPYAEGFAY
# Method in brief: as §1
# HSF1 = HSF1 (Homo sapiens, UniProt Q00613 1-529); details: protein: recombinant; tags: N-terminal GST; chain copies: 3; dsDNA, one strand shown
# Chain of HSF1 (Q00613 whole entry): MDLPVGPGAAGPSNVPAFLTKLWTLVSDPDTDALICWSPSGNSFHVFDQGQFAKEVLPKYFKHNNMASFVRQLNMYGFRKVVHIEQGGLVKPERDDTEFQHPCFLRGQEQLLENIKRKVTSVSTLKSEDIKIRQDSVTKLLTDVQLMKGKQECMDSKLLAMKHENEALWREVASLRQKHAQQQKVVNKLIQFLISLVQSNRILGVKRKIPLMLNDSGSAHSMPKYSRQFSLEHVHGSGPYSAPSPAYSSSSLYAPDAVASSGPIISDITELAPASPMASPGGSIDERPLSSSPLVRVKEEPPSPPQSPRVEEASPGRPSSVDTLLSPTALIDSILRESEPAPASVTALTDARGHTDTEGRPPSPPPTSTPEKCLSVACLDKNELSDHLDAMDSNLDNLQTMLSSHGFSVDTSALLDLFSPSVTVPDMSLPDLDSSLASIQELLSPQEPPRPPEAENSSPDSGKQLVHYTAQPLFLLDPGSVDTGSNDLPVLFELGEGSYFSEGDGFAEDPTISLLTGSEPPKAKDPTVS
# Method in brief: as §1
# SPIC = target: T2, SPIC (Homo sapiens, UniProt Q8N5J4 1-248); details: protein: recombinant; tags: N-terminal GST; dsDNA, one strand shown
# T2 sequence: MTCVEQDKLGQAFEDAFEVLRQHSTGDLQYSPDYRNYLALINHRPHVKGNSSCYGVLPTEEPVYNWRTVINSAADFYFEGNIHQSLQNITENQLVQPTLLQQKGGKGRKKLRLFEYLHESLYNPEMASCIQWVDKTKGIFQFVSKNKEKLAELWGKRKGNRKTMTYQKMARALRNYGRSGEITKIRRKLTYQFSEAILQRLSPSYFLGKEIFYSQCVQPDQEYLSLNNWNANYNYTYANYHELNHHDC
# Method in brief: as §1
# ELF4 = ELF4 (Homo sapiens, UniProt Q99607 1-663); details: protein: recombinant; tags: N-terminal GST; dsDNA, one strand shown
# Chain of ELF4 (Q99607 whole entry): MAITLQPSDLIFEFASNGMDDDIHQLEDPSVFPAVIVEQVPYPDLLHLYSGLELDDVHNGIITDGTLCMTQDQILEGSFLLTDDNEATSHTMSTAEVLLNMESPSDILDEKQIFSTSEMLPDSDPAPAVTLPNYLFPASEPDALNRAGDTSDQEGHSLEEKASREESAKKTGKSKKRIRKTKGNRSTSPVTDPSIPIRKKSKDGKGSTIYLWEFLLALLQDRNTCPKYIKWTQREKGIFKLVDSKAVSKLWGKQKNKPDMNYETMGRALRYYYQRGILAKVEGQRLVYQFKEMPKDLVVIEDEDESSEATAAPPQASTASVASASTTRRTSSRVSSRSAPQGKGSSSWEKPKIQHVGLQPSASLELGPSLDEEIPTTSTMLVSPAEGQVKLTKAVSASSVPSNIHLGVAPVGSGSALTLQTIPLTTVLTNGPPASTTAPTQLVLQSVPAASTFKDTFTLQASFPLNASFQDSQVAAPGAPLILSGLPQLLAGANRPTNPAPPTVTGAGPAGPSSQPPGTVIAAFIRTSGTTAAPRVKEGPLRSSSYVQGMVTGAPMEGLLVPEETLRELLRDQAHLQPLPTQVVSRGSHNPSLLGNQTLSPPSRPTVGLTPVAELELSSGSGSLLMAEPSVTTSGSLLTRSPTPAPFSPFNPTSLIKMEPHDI
# Method in brief: as §1
# ELK4 = target: T3, ELK4 (Homo sapiens, UniProt P28324-2 1-405); details: protein: recombinant; tags: N-terminal GST; dsDNA, one strand shown
# T3 sequence: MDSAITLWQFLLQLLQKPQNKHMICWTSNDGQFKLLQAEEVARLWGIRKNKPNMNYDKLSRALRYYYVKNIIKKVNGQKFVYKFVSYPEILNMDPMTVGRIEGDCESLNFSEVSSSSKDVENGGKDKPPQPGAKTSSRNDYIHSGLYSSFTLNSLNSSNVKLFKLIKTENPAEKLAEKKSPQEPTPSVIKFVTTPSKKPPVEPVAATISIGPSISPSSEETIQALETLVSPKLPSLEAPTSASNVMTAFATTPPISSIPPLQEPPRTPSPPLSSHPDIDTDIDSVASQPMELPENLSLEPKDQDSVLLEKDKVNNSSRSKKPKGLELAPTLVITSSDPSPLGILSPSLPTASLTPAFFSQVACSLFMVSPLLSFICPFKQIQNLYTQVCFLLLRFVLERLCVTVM
# Method in brief: as §1
# ETV2 = target: T4, ETV2 (Homo sapiens, UniProt O00321 1-342); details: protein: recombinant; tags: N-terminal GST; dsDNA, one strand shown
# T4 sequence: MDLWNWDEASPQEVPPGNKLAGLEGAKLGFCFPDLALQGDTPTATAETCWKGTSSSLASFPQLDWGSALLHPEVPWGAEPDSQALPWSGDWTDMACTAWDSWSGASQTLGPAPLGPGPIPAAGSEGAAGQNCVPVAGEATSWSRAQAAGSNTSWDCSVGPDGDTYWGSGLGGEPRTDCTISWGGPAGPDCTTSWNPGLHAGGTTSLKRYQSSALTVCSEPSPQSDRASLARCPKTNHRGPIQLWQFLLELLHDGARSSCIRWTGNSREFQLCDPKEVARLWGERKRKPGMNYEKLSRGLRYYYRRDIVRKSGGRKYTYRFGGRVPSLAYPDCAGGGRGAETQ
# Method in brief: as §1
# ELF3 = target: T5, ELF3 (Homo sapiens, UniProt P78545 1-371); details: protein: recombinant; tags: N-terminal GST; dsDNA, one strand shown
# T5 sequence: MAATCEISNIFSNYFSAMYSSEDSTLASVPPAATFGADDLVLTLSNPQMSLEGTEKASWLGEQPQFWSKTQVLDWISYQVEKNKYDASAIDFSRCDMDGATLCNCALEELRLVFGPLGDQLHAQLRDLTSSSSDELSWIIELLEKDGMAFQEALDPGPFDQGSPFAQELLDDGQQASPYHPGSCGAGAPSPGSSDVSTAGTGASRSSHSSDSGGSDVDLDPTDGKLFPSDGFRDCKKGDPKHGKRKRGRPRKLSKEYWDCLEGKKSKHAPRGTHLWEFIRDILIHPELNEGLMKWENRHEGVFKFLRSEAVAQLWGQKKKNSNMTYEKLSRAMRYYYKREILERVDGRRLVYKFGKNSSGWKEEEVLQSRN
# Method in brief: as §1
# CRX = CRX (Homo sapiens, UniProt O43186 1-299); details: protein: recombinant; tags: N-terminal GST; dsDNA, one strand shown
# Chain of CRX (O43186 whole entry): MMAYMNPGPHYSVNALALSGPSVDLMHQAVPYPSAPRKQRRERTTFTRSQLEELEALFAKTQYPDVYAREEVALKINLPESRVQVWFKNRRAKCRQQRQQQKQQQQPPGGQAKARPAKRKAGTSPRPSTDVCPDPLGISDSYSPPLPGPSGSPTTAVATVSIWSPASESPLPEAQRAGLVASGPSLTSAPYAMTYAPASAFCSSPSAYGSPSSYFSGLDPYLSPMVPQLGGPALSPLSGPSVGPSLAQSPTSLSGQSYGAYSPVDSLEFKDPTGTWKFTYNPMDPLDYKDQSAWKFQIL
# Method in brief: as §1
# ETV1 = ETV1 (Homo sapiens, UniProt P50549 1-477); details: protein: recombinant; tags: N-terminal GST; dsDNA, one strand shown
# Chain of ETV1 (P50549 whole entry): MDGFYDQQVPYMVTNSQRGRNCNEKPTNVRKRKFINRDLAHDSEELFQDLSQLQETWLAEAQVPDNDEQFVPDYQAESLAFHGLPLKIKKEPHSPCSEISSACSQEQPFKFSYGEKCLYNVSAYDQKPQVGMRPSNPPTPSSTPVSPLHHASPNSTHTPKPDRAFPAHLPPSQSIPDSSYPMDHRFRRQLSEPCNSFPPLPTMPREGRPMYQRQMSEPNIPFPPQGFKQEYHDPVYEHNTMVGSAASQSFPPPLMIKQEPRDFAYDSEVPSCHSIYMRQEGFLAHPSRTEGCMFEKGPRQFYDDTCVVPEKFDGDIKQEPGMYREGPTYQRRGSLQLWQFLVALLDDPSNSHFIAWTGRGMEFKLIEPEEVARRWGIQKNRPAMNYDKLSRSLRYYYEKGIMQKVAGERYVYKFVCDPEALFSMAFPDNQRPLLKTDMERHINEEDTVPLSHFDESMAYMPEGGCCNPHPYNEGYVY
# Method in brief: as §1
# ERF = target: T6, ERF (Homo sapiens, UniProt P50548 1-548); details: protein: recombinant; tags: N-terminal GST; dsDNA, one strand shown
# T6 sequence: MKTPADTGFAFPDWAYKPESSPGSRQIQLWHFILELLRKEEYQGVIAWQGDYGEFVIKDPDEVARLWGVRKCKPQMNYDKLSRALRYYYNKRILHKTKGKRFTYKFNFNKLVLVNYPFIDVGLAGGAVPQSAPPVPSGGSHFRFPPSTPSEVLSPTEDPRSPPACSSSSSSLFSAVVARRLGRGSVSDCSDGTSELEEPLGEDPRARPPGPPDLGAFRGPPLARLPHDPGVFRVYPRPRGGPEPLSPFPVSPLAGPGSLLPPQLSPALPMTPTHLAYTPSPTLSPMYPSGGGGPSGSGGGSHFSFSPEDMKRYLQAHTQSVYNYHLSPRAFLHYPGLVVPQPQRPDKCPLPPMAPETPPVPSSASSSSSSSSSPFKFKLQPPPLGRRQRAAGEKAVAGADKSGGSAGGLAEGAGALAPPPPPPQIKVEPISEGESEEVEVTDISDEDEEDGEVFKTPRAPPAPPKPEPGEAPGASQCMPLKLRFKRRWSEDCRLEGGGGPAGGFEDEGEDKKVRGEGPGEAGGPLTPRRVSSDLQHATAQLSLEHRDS
# Method in brief: as §1
# ETV3L = target: T7, ETV3L (Homo sapiens, UniProt Q6ZN32 1-361); details: protein: recombinant; tags: N-terminal GST; dsDNA, one strand shown
# T7 sequence: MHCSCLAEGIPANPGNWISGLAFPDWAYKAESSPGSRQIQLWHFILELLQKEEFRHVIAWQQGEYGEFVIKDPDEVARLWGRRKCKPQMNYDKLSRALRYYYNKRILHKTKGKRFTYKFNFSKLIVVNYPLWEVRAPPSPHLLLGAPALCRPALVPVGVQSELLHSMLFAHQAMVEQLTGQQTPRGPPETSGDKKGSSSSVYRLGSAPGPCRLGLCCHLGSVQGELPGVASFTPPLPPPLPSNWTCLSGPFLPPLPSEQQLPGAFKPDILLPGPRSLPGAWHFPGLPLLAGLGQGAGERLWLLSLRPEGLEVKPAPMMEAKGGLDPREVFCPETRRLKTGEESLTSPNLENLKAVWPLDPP
# Method in brief: as §1
# ETS2 = target: T8, ETS2 (Homo sapiens, UniProt P15036 1-469); details: protein: recombinant; tags: N-terminal GST; dsDNA, one strand shown
# T8 sequence: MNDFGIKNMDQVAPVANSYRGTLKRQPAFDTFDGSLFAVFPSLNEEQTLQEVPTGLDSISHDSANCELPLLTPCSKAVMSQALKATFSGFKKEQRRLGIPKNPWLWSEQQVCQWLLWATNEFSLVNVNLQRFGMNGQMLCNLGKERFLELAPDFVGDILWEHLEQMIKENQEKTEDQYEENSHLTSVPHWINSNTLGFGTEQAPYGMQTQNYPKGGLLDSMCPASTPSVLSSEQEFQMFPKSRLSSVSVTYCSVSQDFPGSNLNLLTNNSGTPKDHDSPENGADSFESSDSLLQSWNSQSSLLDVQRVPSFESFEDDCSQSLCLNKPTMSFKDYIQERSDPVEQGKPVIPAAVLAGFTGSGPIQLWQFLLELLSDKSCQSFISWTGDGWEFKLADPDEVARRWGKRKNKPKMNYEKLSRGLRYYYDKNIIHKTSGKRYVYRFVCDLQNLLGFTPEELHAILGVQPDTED
# Method in brief: as §1
# SPDEF = target: T9, SPDEF (Homo sapiens, UniProt O95238 1-335); details: protein: recombinant; tags: N-terminal GST; dsDNA, one strand shown
# T9 sequence: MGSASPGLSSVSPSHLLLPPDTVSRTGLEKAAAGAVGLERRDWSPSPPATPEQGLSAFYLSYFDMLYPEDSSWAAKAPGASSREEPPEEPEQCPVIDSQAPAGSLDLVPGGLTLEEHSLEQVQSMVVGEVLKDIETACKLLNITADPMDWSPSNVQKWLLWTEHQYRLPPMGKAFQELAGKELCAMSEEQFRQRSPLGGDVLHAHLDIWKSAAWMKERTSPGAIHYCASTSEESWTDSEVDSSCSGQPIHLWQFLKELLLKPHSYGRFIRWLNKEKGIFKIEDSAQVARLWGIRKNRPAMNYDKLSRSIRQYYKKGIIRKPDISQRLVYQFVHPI
# Method in brief: as §1
# ETV7 = target: T10, ETV7 (Homo sapiens, UniProt Q9Y603 1-341); details: protein: recombinant; tags: N-terminal GST; dsDNA, one strand shown
# T10 sequence: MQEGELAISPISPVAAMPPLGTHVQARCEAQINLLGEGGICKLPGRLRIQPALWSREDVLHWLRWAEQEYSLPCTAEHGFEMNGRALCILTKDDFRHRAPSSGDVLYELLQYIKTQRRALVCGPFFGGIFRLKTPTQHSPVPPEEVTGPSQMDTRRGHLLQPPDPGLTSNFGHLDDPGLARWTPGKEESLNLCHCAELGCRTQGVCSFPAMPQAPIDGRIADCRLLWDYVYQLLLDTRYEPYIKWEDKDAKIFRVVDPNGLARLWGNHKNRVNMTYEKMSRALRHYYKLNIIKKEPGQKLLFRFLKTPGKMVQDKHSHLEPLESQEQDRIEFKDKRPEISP
# Method in brief: as §1
# ELF5 = target: T11, ELF5 (Homo sapiens, UniProt Q9UKW6-2 1-255); details: protein: recombinant; tags: N-terminal GST; dsDNA, one strand shown
# T11 sequence: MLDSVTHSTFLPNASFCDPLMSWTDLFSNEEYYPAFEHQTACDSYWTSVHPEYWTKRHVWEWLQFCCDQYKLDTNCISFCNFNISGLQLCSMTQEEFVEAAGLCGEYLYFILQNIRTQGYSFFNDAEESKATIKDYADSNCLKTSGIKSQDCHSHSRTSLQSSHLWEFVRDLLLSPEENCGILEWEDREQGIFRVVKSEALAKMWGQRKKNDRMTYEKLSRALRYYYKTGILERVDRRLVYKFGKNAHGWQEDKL
# Method in brief: as §1
# ETV3 = target: T12, ETV3 (Homo sapiens, UniProt P41162-2 1-143); details: protein: recombinant; tags: N-terminal GST; dsDNA, one strand shown
# T12 sequence: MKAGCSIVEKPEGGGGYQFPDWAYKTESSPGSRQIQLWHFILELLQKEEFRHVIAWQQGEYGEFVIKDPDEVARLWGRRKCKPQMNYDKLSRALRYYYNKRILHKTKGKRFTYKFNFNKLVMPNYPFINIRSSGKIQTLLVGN
# Method in brief: as §1
# ETV6 = ETV6 (Homo sapiens, UniProt P41212 1-452); details: protein: recombinant; tags: N-terminal GST; dsDNA, one strand shown
# Chain of ETV6 (P41212 whole entry): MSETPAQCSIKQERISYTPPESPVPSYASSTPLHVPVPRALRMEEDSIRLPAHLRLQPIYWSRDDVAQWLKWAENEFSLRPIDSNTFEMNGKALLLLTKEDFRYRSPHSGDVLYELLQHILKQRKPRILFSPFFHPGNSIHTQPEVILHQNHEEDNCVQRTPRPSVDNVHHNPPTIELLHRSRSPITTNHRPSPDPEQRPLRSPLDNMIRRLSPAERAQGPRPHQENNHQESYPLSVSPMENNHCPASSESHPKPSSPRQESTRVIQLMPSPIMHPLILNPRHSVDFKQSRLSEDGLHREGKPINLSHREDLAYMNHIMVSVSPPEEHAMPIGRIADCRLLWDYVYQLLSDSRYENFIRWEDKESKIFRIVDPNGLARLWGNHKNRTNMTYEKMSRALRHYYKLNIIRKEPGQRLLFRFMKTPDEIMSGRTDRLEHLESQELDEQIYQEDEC
# Method in brief: as §1
sequence,measurement,setting,value
CCTCCC,binding signal,FEV,"1.59 fold enrichment (6-mer frequency, TF over GST control)"
same,binding signal,ETV5,"1.55 fold enrichment (6-mer frequency, TF over GST control)"
same,binding signal,HSF1,"1.12 fold enrichment (6-mer frequency, TF over GST control)"
same,binding signal,SPIC,"1.65 fold enrichment (6-mer frequency, TF over GST control)"
same,binding signal,ELF4,"1.66 fold enrichment (6-mer frequency, TF over GST control)"
same,binding signal,ELK4,"1.3 fold enrichment (6-mer frequency, TF over GST control)"
same,binding signal,ETV2,"1.71 fold enrichment (6-mer frequency, TF over GST control)"
same,binding signal,ELF3,"1.36 fold enrichment (6-mer frequency, TF over GST control)"
same,binding signal,CRX,"1.21 fold enrichment (6-mer frequency, TF over GST control)"
same,binding signal,ETV1,"1.36 fold enrichment (6-mer frequency, TF over GST control)"
same,binding signal,ERF,"1.59 fold enrichment (6-mer frequency, TF over GST control)"
same,binding signal,ETV3L,"1.49 fold enrichment (6-mer frequency, TF over GST control)"
same,binding signal,ETS2,"1.58 fold enrichment (6-mer frequency, TF over GST control)"
same,binding signal,SPDEF,"1.38 fold enrichment (6-mer frequency, TF over GST control)"
same,binding signal,ETV7,"1.44 fold enrichment (6-mer frequency, TF over GST control)"
same,binding signal,ELF5,"1.49 fold enrichment (6-mer frequency, TF over GST control)"
same,binding signal,ETV3,"1.43 fold enrichment (6-mer frequency, TF over GST control)"
same,binding signal,ETV6,"1.44 fold enrichment (6-mer frequency, TF over GST control)"
